Laboratory results reported in PubChem BioAssay (NCATS).
Results filed as inconclusive are left out. Entries that show only a call come without a potency. Values without a mark were called inactive. Calls of active or inactive are those of the source. Calls follow the shape of the dose curve; as a rule, active = well fitted cell-killing curve with a large enough effect; inconclusive = small, poorly fitted or top-dose-only effect, or effect the other way; inactive = no such curve, though single readings can be large or run the other way.

Key:
[1] = Viability qHTS for spleen associated tyrosine kinase inhibitor (SYKi) naive MV4-11 cells (AID 1963823); also: nearly all actives have a fitted effect of over 40% in size
Procedure, shortened: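 SYK inhibitor-naive MV4-11 cells, 500 per well, exposed to compounds for 72 hr at 37 C, 5% CO2. Viability read as CellTiter-Glo luminescence after 10 min at room temperature.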

[2] = Viability qHTS for spleen associated tyrosine kinase inhibitor (SYKi) drug resistant MV4-11 cells (AID 1963824); also: nearly all actives have a fitted effect of over 35% in size
Procedure, shortened: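 CellTiter-Glo luminescence, read 10 min after reagent addition, reports viability after a 72 hr compound exposure. Cells are an MV4-11 line made resistant to SYK inhibition, seeded at 500 per well onto compound-containing plates.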
Potency is read from the fitted curve at half-maximal effect.

| Structure (SMILES) | Potency [1] | Potency [2] | viability (% of control) [1] | viability, % of control [2] |
| --- | --- | --- | --- | --- |
| CC1(C)CC[C@]23CO[C@@]4(CCC5[C@@]6(C)CC[C@H](O[C@@H]7OC[C@H](O[C@@H]8O[C@H](CO)[C@@H](O)[C@H](O)[C@H]8O[C@@H]8OC[C@@H](O)[C@H](O)[C@H]8O)[C@H](O)[C@H]7O[C@@H]7O[C@H](CO)[C@@H](O)[C@H](O)[C@H]7O)[C@@](C)(CO)C6CC[C@@]5(C)[C@]4(C)C[C@H]2O)[C@@H]3C1 (some centres undefined) | 2.19 µM (active) | 3.9 µM (active) |  |  |
| CC1OC(OC2CCC3(C)C(CCC4(C)C3CC=C3C5CC(C)(C)CCC5(C(=O)OC5OC(CO)C(O)C(O)C5O)CCC34C(=O)O)C2(C)C)C(O)C(O)C1O (centres undefined) | inactive | inactive |  |  |
| O=C(O[C@H]1[C@@H]2C=CO[C@@H](O[C@@H]3O[C@H](CO)[C@@H](O)[C@H](O)[C@H]3O)[C@@H]2[C@@]2(CO)O[C@@H]12)c1ccccc1 | inactive | inactive |  |  |
| COc1cc(O)c2c(c1Cl)CC(C)OC2=O (centres undefined) | inactive | inactive |  |  |
| CC(C)=CCC[C@](C)(O)[C@H]1CC[C@]2(C)[C@@H]1[C@H](O)CC1[C@@]3(C)CC[C@H](O)C(C)(C)C3[C@@H](O[C@@H]3O[C@H](CO)[C@@H](O)[C@H](O)[C@H]3O[C@@H]3OC[C@@H](O)[C@H](O)[C@H]3O)C[C@]12C (some centres undefined) | inactive | inactive |  |  |
| COc1ccc2c(c1)CN(C(=O)CCN1CCC(Cc3ccccc3)CC1)CCS2 | 8.93 µM (active) | 8.93 µM (active) |  |  |
| O=C(Nc1nc2ccc([N+](=O)[O-])cc2s1)C1CCCCC1 | 20.6 µM (active) | 18.4 µM (active) |  |  |
| C=CC(=O)N1CCN(C(=O)CNc2cc(I)c(Cl)cc2O)CC1 | 7.31 µM (active) | 6.51 µM (active) |  |  |
| CCC[C@@H]1C[C@@H](C(=O)N[C@@H]([C@H]2O[C@H](SC)[C@H](OP(=O)(O)O)[C@@H](O)[C@H]2O)[C@H](C)Cl)N(C)C1 | inactive | inactive |  |  |
| CC(C)C1CCC(C(=O)N[C@@H](Cc2ccccc2)C(=O)O)CC1 (some centres undefined) | inactive | inactive |  |  |
| CN(C)C(=O)NC1(c2ccccc2)CCN(CCC[C@]2(c3ccc(Cl)c(Cl)c3)CCCN(C(=O)c3ccccc3)C2)CC1 | 2.59 µM (active) | 4.11 µM (active) |  |  |
| CCOCCn1nc(CC)c2nc(N3CCC(C(=O)O)CC3)nc(Nc3cc(C)ccn3)c21 | inactive | inactive |  |  |
| O=C(/C=C/c1ccc2ccccc2n1)c1ccncc1 | 1.46 µM (active) | 1.64 µM (active) |  |  |
| O=C(c1cc2c(cc1F)OC(c1ccc(F)cc1)(c1ccc(Cl)cc1Cl)O2)N1CCOCC1 (centres undefined) | inactive | inactive |  |  |
| N[C@@H](Cn1ccc(=O)c(O)c1)C(=O)O |  |  | 88% [at 4.97 µM] | 98% [at 4.97 µM] |
| CNC(=O)COC(=O)NCCC1CCN(c2cccc(C)n2)CC1 | inactive | inactive |  |  |
| C=C1CC[C@H]2[C@@](C)(CCC[C@@]2(C)C(=O)O)[C@@H]1CCC(C)CCO (some centres undefined) | inactive | inactive |  |  |
| CC(=O)N[C@H]1[C@H](O[C@H]2CC[C@@]3(C)C(CC[C@]4(C)C3CC=C3C5CC(C)(C)CC[C@]5(C(=O)O)[C@H](O)C[C@]34C)C2(C)C)O[C@H](CO[C@@H]2OC[C@H](O)[C@H](O)[C@H]2O[C@@H]2OC[C@@H](O)[C@H](O)[C@H]2O)[C@@H](O)[C@@H]1O (some centres undefined) |  |  | 83.2% [at 9.25 µM] | 113% [at 9.25 µM] |
| Nc1nc(Nc2ccc3c(c2)CCC(N2CCCC2)CC3)nn1-c1cc2c(nn1)-c1ccccc1CCC2 (centres undefined) | 0.231 µM (active) | 0.366 µM (active) |  |  |
| O=C(Cc1ccccc1)OC[C@H]1O[C@H](O[C@H]2O[C@H](CO)[C@@H](O)[C@H](O)[C@H]2O)[C@H](O)[C@@H](O)[C@@H]1O | inactive | inactive |  |  |
| CC(=O)O[C@@H]1[C@H](O[C@@H]2O[C@H](CO)[C@@H](O)[C@H](O)[C@H]2O)[C@@H](O[C@@H]2O[C@@H](C)[C@H](O)[C@@H](O[C@@H]3O[C@H](CO)[C@@H](O)[C@H](O)[C@H]3O)[C@H]2O)[C@H](OC(=O)C23CCC4(C)C(=CCC5C6(C)CC(O)C(O[C@@H]7O[C@H](C(=O)O)[C@@H](O)[C@H](O)[C@H]7O)C(C)(C(=O)O)C6CCC54C)C2CC(C)(C)CC3O)O[C@@H]1C (some centres undefined) |  |  | 92% [at 9.25 µM] | 102% [at 9.25 µM] |
| COc1ccc(Oc2c(Cl)cnn(-c3cc(C)cc(C)c3)c2=O)cc1 | 2.31 µM (active) | 2.06 µM (active) |  |  |
